Here are results for ten compounds from article PMC5540273 (PLoS ONE, 2017).

Values joined by “and” are separate entries in the source; they are usually repeats but may differ in a detail not shown here. Equal values may be shown once. Read-outs that look alike come from different tables or passages of the source.

The test system of one experiment is NEK6. To be noted: concentration: 1 μM, replicates: in singlicate, n = 1.
Another experiment has as its system NEK7. To be noted: concentration: 1 μM, replicates: in singlicate; n = 1.
The subject of the next experiment is NEK9. To be noted: concentration: 1 μM, replicates: in singlicate, n = 1.
For another experiment, the system named is T1, NIK.
T1 construct: gene MAP3K14
The note with it: concentration: 1 μM, replicates: in singlicate, n = 1.

Another experiment deals with T2, NIM1.
T2 construct: gene MGC42105
To be noted: concentration: 1 μM, replicates: in singlicate, n = 1.

Another experiment has as its system NLK. The note with it: concentration: 1 μM, replicates: in singlicate, n = 1.
A further experiment relates to T3, OSR1.
T3 construct: gene OXSR1
To be noted: concentration: 1 μM, replicates: in singlicate, n = 1.

Another experiment has as its system PAK1. The note with it: concentration: 1 μM, replicates: in singlicate, n = 1.
A further experiment relates to PAK2. The note with it: concentration: 1 μM, replicates: in singlicate, n = 1.
A further experiment deals with PAK3. The note with it: concentration: 1 μM, replicates: in singlicate, n = 1.
The next experiment relates to PAK4. To be noted: concentration: 1 μM, replicates: in singlicate, n = 1.
Another experiment has as its system PAK6. To be noted: concentration: 1 μM, replicates: in singlicate, n = 1.
Another experiment concerns PAK7. The note with it: concentration: 1 μM, replicates: in singlicate, n = 1.
The subject of another experiment is T4, PCTK1.
T4 construct: gene CDK16
To be noted: concentration: 1 μM, replicates: in singlicate, n = 1.

For another experiment, the system named is T5, PCTK2.
T5 construct: gene CDK17
The note with it: concentration: 1 μM, replicates: in singlicate, n = 1.

In a further experiment the test system is T6, PCTK3.
T6 construct: gene CDK18
To be noted: concentration: 1 μM, replicates: in singlicate; n = 1.

For the next experiment, the system named is PDGFRA. To be noted: concentration: 1 μM, replicates: in singlicate, n = 1.
The test system of another experiment is PDGFRB. To be noted: concentration: 1 μM, replicates: in singlicate, n = 1.
Another experiment has as its system PDPK1. To be noted: concentration: 1 μM, replicates: in singlicate, n = 1.
Another experiment relates to PFTAIRE2. The note with it: concentration: 1 μM, replicates: in singlicate, n = 1.
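Also: KINOMEscan kinase panel screen.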

Take `Cc1ccc(NC(=O)c2ccnc(N3CCN(C)CC3)c2)cc1-c1ccc(C(=O)NCC2CC2)cc1` [GW775604]: the “%Inh” value amounted to 0% with NEK6; 0% with NEK7; 0% in the experiment on NEK9; 4% in the experiment on NIK; 0% in the experiment with NIM1; 0% with NLK. The “%Inh” value in the experiment on OSR1 was 0%; with PAK1 it was 9%; with PAK2 it was 37%; in the experiment with PAK3, 0%; in the experiment with PAK4 it was 0%; in the experiment with PAK6, 0%. In addition, the “%Inh” value in the experiment on PAK7 amounted to 0%; with PCTK1, 0%; in the experiment on PCTK2, 0%; in the experiment with PCTK3 it was 0%; in the experiment on PDGFRA it was 0%; in the experiment on PDGFRB, 93.4%. For the same compound, the results for the “%Inh” value in the experiment on PDPK1 and with PFTAIRE2 were 0% and 1%, respectively.
For the compound `O=C(Nc1n[nH]c2cc(-c3cccc(F)c3)ccc12)C1CC1` [SB-735464], the “%Inh” value in the experiment with NEK6 is on record as 3%; in the experiment with NEK7 it was 0%; with NEK9 it was 0%; in the experiment on NIK, 9%; with NIM1 it was 12%; with NLK, 86%. Further, the “%Inh” value came to 0% in the experiment with OSR1; 0% with PAK1; 30% with PAK2; 44% in the experiment with PAK3; 0% in the experiment with PAK4; 0% with PAK6. Also, the “%Inh” value is given as 0% with PAK7; 5% in the experiment with PCTK1; 6% in the experiment on PCTK2; 0% in the experiment on PCTK3; 42% in the experiment with PDGFRA; 67% in the experiment on PDGFRB. The “%Inh” value in the experiment with PDPK1 amounted to 0%; in the experiment on PFTAIRE2 it was 26%.
For `O=C1NC(=O)C(N2CCc3ccccc32)=C1c1cccc(Cl)c1` [SB-408010], the “%Inh” value was 9% in the experiment on NEK6; 0% in the experiment with NEK7; 0% in the experiment with NEK9; 0% with NIK; 0% in the experiment on NIM1; 12% in the experiment with NLK. Besides, the “%Inh” value in the experiment with OSR1 was 0%; in the experiment with PAK1 it was 9%; in the experiment with PAK2, 44%; in the experiment on PAK3, 0%; with PAK4 it was 13%; in the experiment with PAK6, 13%. In addition, the “%Inh” value is reported as 6% in the experiment with PAK7; 0% with PCTK1; 0% in the experiment on PCTK2; 16% with PCTK3; 9% in the experiment with PDGFRA; 5% with PDGFRB. Besides, the “%Inh” value in the experiment with PDPK1 and in the experiment on PFTAIRE2 was 0% each time.
`CC(C)(CN)c1nc(-c2ccc(Cl)c(O)c2)c(-c2ccncc2)[nH]1.O=C(O)C(F)(F)F` [SB-477794]: the “%Inh” value was 0% and 2% with NEK6 (1 µM); 0% in the experiment on NEK7; 0% and 11% in the experiment with NEK9 (1 µM); 0% and 3% in the experiment with NIK (1 µM); 4% and 0% in the experiment with NIM1 (1 µM); 98.1% and 98.4% in the experiment on NLK (1 µM). The “%Inh” value in the experiment on OSR1 (1 µM) was 4% and 0%; in the experiment on PAK1 (1 µM), 23% and 11%; with PAK2 (1 µM) it was 1% and 0%; with PAK3 (1 µM) it was 35% and 39%; with PAK4, 0%; in the experiment with PAK6 (1 µM) it was 10% and 0%. The “%Inh” value with PAK7 (1 µM) was 21% and 25%; in the experiment with PCTK1 (1 µM) it was 4% and 0%; in the experiment on PCTK2 (1 µM) it was 99.7% and 0%; with PCTK3, 0%; in the experiment with PDGFRA it was 59%; in the experiment with PDGFRB (1 µM), 99.5% and 98.1%. Besides, the “%Inh” value in the experiment on PDPK1 was 0%; in the experiment on PFTAIRE2 (1 µM), 14% and 7%.
`NS(=O)(=O)c1cccc(-c2ccc3nccc(-c4cccc(S(N)(=O)=O)c4)c3c2)c1` [GW867253]: the “%Inh” value with NEK6 stood at 0%; with NEK7, 0%; with NEK9, 0%; with NIK, 32%; in the experiment with NIM1, 0%; with NLK, 0%. The “%Inh” value in the experiment with OSR1 stood at 0%; in the experiment with PAK1 it was 7%; in the experiment with PAK2, 53%; in the experiment with PAK3 it was 0%; with PAK4, 0%; in the experiment on PAK6, 0%. The “%Inh” value in the experiment on PAK7 came out at 6%; with PCTK1 it was 0%; in the experiment with PCTK2, 0%; in the experiment with PCTK3 it was 0%; in the experiment on PDGFRA it was 0%; in the experiment on PDGFRB, 1%. Besides, the “%Inh” value is listed as 0% with PDPK1 and 19% with PFTAIRE2.
On to `NCC(NC(=O)c1cc(-c2cn[nH]c2)c(-c2ccnc3[nH]ccc23)s1)c1ccccc1.O=C(O)C(F)(F)F.O=C(O)C(F)(F)F` (centres unmarked) [GSK1325775], for which the “%Inh” value in the experiment with NEK6 came to 0%; in the experiment with NEK7 it was 0%; in the experiment on NEK9, 10%; with NIK, 28%; in the experiment on NIM1 it was 38%; in the experiment on NLK it was 0%. The “%Inh” value in the experiment on OSR1 is given as 4%; in the experiment with PAK1 it was 19%; with PAK2 it was 32%; with PAK3, 39%; in the experiment with PAK4, 50%; in the experiment with PAK6 it was 74%. For the same compound, the “%Inh” value in the experiment on PAK7 came out at 74%; in the experiment with PCTK1 it was 15%; in the experiment on PCTK2, 9%; in the experiment with PCTK3, 0%; in the experiment on PDGFRA, 26%; with PDGFRB, 61%. Further, the “%Inh” value in the experiment on PDPK1 is 0%; with PFTAIRE2, 17%.
Regarding `O=c1cc(N2CCOCC2)nc2n(Cc3cccc(F)c3)ccn12` [GSK2297430], the “%Inh” value was 0% with NEK6; 0% in the experiment with NEK7; 7% with NEK9; 7% in the experiment with NIK; 0% in the experiment with NIM1; 0% in the experiment with NLK. Moreover, the “%Inh” value is given as 1% with OSR1; 18% in the experiment on PAK1; 9% in the experiment with PAK2; 79% in the experiment on PAK3; 0% in the experiment on PAK4; 0% in the experiment on PAK6. Also, the “%Inh” value in the experiment on PAK7 came to 0%; in the experiment with PCTK1 it was 5%; with PCTK2, 0%; in the experiment on PCTK3 it was 27%; in the experiment with PDGFRA, 0%; with PDGFRB it was 12%. The “%Inh” value in the experiment on PDPK1 amounted to 32%; in the experiment on PFTAIRE2, 7%.
`CN1c2ccc(NCc3ccc(F)cc3)cc2-c2c(cnn2C)S1(=O)=O`: the “%Inh” value stood at 0% with NEK6; 0% in the experiment on NEK7; 0% in the experiment on NEK9; 7% with NIK; 4% in the experiment on NIM1; 0% in the experiment with NLK. Further, the “%Inh” value with OSR1 is listed as 0%; in the experiment on PAK1 it was 0%; with PAK2 it was 1%; with PAK3, 0%; in the experiment on PAK4, 0%; with PAK6 it was 0%. The “%Inh” value in the experiment on PAK7, in the experiment with PCTK1, in the experiment with PCTK2, in the experiment on PCTK3, with PDGFRA and in the experiment with PDGFRB was 0% in each case. The “%Inh” value in the experiment with PDPK1 and in the experiment with PFTAIRE2 was 0% in each case.
With `CSc1ccc(-c2cc3ncnc(SCC(=O)O)c3s2)cc1`, the “%Inh” value in the experiment with NEK6 stood at 17%; with NEK7, 8%; in the experiment on NEK9, 0%; with NIK, 0%; in the experiment with NIM1, 0%; with NLK, 26%. In addition, the “%Inh” value in the experiment on OSR1, in the experiment with PAK1, with PAK2, in the experiment with PAK3, in the experiment on PAK4 and in the experiment on PAK6 was 0% in each case. The “%Inh” value with PAK7 came out at 8%; with PCTK1, 0%; with PCTK2, 0%; with PCTK3, 6%; with PDGFRA it was 15%; in the experiment with PDGFRB, 50%. Further, the “%Inh” value is 10% in the experiment on PDPK1 and 12% in the experiment on PFTAIRE2.
On to `NCCNS(=O)(=O)c1ccc(-c2ccnc3[nH]ccc23)cc1` [GSK977617], for which the “%Inh” value with NEK6 (1 µM) was 4% and 0%; in the experiment with NEK7 it was 0%; in the experiment on NEK9 (1 µM), 22% and 16%; in the experiment on NIK (1 µM), 19% and 7%; in the experiment on NIM1 (1 µM), 0% and 26%; in the experiment with NLK, 0%. The “%Inh” value is 63% and 52% in the experiment with OSR1 (1 µM); 66% and 43% in the experiment on PAK1 (1 µM); 65% and 41% in the experiment on PAK2 (1 µM); 90.6% and 78% in the experiment with PAK3 (1 µM); 82% and 75% in the experiment on PAK4 (1 µM); 73% and 61% in the experiment with PAK6 (1 µM). The “%Inh” value in the experiment with PAK7 (1 µM) is 90.8% and 77%; with PCTK1 (1 µM), 1% and 2%; in the experiment with PCTK2 (1 µM), 7% and 0%; in the experiment with PCTK3, 0%; in the experiment on PDGFRA (1 µM), 11% and 10%; with PDGFRB (1 µM), 80% and 65%. The “%Inh” value in the experiment with PDPK1 (1 µM) is 11% and 0%; in the experiment with PFTAIRE2 it was 25%.
